# From PubChem BioAssay AID778 (Sanford-Burnham Center for Chemical Genomics, 2007)
# The campaign covered roughly 96,000 compounds. About 20,000 (21%) were called active.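 The calls were made as follows: active = CYP2C19 inhibition above a set limit at 5 µM in the primary screen (cut at about 50% in these data); inactive = the rest.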 Not all results are given here.
# Molecular target: Cytochrome P450 2C19 (Homo sapiens) (UniProt P33261)
# Test: blockers of cytochrome P450 2C19 activity – biochemical, luminescence, ADME assay, primary screen (AID 778);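 also: plate controls were negative control wells for no effect and 2.5 mM tranylcypromine positive control for full effect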
# Conditions: CYP2C19 Supersomes, luciferin-H EGE luminescence, 30 min; at 5 µM; stronger effect = higher value
# Chain of Cytochrome P450 2C19 (Homo sapiens) (P33261 whole entry, looked up): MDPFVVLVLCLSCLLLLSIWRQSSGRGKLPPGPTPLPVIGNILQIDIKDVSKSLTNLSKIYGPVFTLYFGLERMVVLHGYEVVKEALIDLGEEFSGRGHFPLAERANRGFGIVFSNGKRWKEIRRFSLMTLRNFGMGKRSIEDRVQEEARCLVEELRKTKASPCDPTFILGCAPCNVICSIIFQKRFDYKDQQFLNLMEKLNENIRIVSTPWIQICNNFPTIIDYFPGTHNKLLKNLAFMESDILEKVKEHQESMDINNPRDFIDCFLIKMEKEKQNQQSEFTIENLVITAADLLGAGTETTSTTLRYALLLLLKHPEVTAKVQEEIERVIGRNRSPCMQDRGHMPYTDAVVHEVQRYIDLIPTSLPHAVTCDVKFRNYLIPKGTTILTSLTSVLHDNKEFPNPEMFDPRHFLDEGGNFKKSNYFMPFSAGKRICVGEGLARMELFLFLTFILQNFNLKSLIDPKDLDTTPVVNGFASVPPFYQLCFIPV
row,SMILES,inhibition
1,Cc1c(Cl)c([N+](=O)[O-])nn1Cc1ccc(C(=O)N/N=C\c2cc(Cl)ccc2O)o1,31.1% (inactive)
2,COC(=O)c1cc(C(=O)OC)cc(N2C(=O)CC(N3CCN(c4ccccc4)CC3)C2=O)c1 (centres undefined),12.1% (inactive)
3,Cc1ccccc1NC(=O)c1ccccc1,-2% (inactive)
4,CCOC(=O)c1c(CN2CCOCC2)n(-c2ccccc2)c2ccc(O)cc12,31.8% (inactive)
5,O=C(O)CCC(=O)N(Cc1ccco1)c1nc(-c2ccccc2)cs1,2.5% (inactive)
6,O=C1Nc2c(Br)cc(Br)cc2C1(O)N1CCOCC1 (centres undefined),41.6% (inactive)
7,COc1ccccc1OCCC(=O)OCC(=O)NC(=O)NC(C)(C)C,14.2% (inactive)
8,CCC(=O)Nc1ccc(C(=O)Nc2ccc3c(c2)C(=O)N(CC2CCCO2)C3=O)cc1 (centres undefined),-1% (inactive)
9,CCCCOc1ccc(Cl)cc1CSc1nncn1N,86.7% (active)
10,C=CCn1c(SCCOc2ccc(OC)cc2)nnc1C(NC(=O)c1ccc(OC)cc1)C(C)C (centres undefined),35.4% (inactive)
11,C=CCn1c(N)cc(=O)nc1SCC(=O)Nc1cccc2ccccc12,1% (inactive)
12,Cc1ccc(CNC(=O)CCCNC(=O)c2ccc(Cl)cc2)n1C,60.2% (active)
13,CCOC(=O)CN1CC23C=CC(O2)C(C(=O)Nc2ccc(F)cc2)C3C1=O (centres undefined),40.7% (inactive)
14,C=CCOc1ccc(/C=N/n2cncn2)cc1OC,96.6% (active)
15,CCOC(=O)C1CCCN(C(=O)C2CCN(c3nnc(-n4cccc4)s3)CC2)C1 (centres undefined),5.1% (inactive)
16,CC1(C)CC(=O)C=C(NCCN2CCNCC2)C1,-7.9% (inactive)
17,Clc1ccc(C2CC(c3cccs3)n3ncnc3N2)cc1Cl (centres undefined),81.9% (active)
18,O=c1/c(=C/c2ccc(CNS(=O)(=O)c3ccccc3)o2)sc2n1CCN=2,52.4% (active)
19,O=C(NCCN1C(=O)C2C3C=CC(C3)C2C1=O)Nc1ccccn1 (centres undefined),-10.2% (inactive)
20,O=C(NC(=O)c1ccc(Cl)c(Cl)c1)OC1CCS(=O)(=O)C1 (centres undefined),-14.2% (inactive)
21,CC(CN1CCCCC1)OC(=O)c1ccccc1Cl (centres undefined),38.8% (inactive)
22,Cc1cc(=O)oc2cc(OC(C)C(=O)Nc3ccc(N4CCOCC4)cc3)ccc12 (centres undefined),27.5% (inactive)
23,O=C1CSC(c2cccc(F)c2)N1c1ccccc1F (centres undefined),32.9% (inactive)
24,COc1cccc(N(CC(=O)NCCSc2ccccn2)S(C)(=O)=O)c1,53.8% (active)
25,N#Cc1nc(COc2ccc(-c3ccccc3)cc2)oc1NCc1cccnc1,51.7% (active)
26,c1ccc(-n2ncc3c2ncn2c(C4CCCCC4)nnc32)cc1,-4.4% (inactive)

row,SMILES,inhibition
1,Cc1nc(Nc2ccc3c(c2)OCCO3)c2nnn(Cc3ccccc3Cl)c2n1,83.2% (active)
2,Cn1c(=NC(=O)c2ccco2)sc2cccc(F)c21,21.9% (inactive)
3,Cc1cc(-c2cccs2)nc(-n2cccc2)n1,4.9% (inactive)
4,COc1ccc(Cl)cc1C(=O)NCC#N,-3.6% (inactive)
5,CN(CC(=O)NC1CCCCC1)S(=O)(=O)c1cccc2cccnc12,57.6% (active)
6,O=C(COc1ccccc1)N1CCc2ccccc2C1,87.9% (active)
7,COc1ccccc1N1CCN(C(=O)c2cc3c(-c4ccc(Cl)cc4)nn(C)c3s2)CC1,74.1% (active)
8,COc1ccc2[nH]c(=O)c(CN(CC3CCCO3)C(=O)Nc3ccccc3)cc2c1 (centres undefined),32.6% (inactive)
9,FC(F)(F)c1nc2ccccc2nc1N/N=C/c1ccc(Cl)cc1,16.6% (inactive)
10,COc1cc(C(=O)OC(C)C(=O)NCC2CCCCC2)cc(NC(=O)c2ccco2)c1OC (centres undefined),38.3% (inactive)
11,O=C(CCN1C(=O)c2ccccc2C1=O)Nc1ccncc1,36.2% (inactive)
12,COc1cc(OC)cc(C(=O)Nc2ccc(-c3nc4ccccc4o3)c(O)c2)c1,22.3% (inactive)
13,CCOC(=O)c1c(C2CC2)csc1NC(=O)CSCc1c(C)noc1C,64% (active)
14,CCCCn1c(CN2CCN(CCO)CC2)nc2ccccc21,20.4% (inactive)
15,Fc1ccc2nc(N3CCCCC3)sc2c1,39.9% (inactive)
16,CC1(C)CC(=O)C(C=NCc2cccnc2)=C(O)C1,14.2% (inactive)
17,O=C(CSc1ncccn1)NCCc1ccccc1,80.6% (active)
18,CC(C)[C@H](NC(=O)Nc1ccc(S(N)(=O)=O)cc1)C(=O)O,-1.3% (inactive)
19,CCS(=O)(=O)Nc1cc(C(=O)OC)ccc1C(=O)OC,49.8% (inactive)
20,O=C1c2cccnc2C(Nc2ccc(S(=O)(=O)N3CCCCCC3)cc2)N1Cc1ccccc1 (centres undefined),40.6% (inactive)
21,Cc1ccc(C(=O)OC2=CC(=O)CC(C)(C)C2)cc1,36.6% (inactive)
22,CC(Cc1cccs1)NC(=O)NC1CCCCC1 (centres undefined),21% (inactive)
23,CCCSc1nc2c(c(=O)n(C)c(=O)n2C)n1Cc1ccc(C)cc1,17.6% (inactive)
24,O=S(=O)(CCc1nc2ccccc2o1)c1ccc(Cl)cc1,30.1% (inactive)
25,COc1cccc(OC)c1C(=O)Nc1nnc(C(C)C)s1,-6.4% (inactive)
26,O=C(NCc1ccco1)C1CCCN(S(=O)(=O)c2cnc[nH]2)C1 (centres undefined),55.3% (active)

row,SMILES,inhibition
1,CCC(c1nnnn1Cc1ccco1)N(CCc1ccccc1)Cc1cc2ccc(OC)cc2[nH]c1=O (centres undefined),92.2% (active)
2,COc1ccc(-c2nn(C)c(=O)c3ccccc23)cc1NC(=O)COc1ccccc1,25.6% (inactive)
3,COc1ccc2c(c1OC)C(=O)c1ccccc1C2=O,17% (inactive)
4,COc1ccccc1Oc1ccc(S(=O)(=O)Nc2cccnc2)cc1,87.6% (active)
5,Cc1ccc(C(=O)CSc2nnc(Cn3nnc4ccccc43)n2C)cc1,13.9% (inactive)
6,O=C(O)c1cccnc1NC1CCCC1,6.9% (inactive)
7,CCOC(=O)c1c(N)c(C#N)nn1-c1ccccc1C(=O)OC,25.3% (inactive)
8,Cc1cc(NC(=O)c2cccc(N3C(=O)CCC3=O)c2)no1,3% (inactive)
9,O=C1NC(Nc2nc3ccccc3s2)(C(F)(F)F)C(=O)N1C1CCCCC1 (centres undefined),68.9% (active)
10,CC(=O)c1c(N2CCOCC2)nc(=S)n(Cc2ccccc2)c1C,12.8% (inactive)
11,CC(C)Oc1ccc(Oc2ccc(C(F)(F)F)cn2)cc1,23.2% (inactive)
12,CCOC(=O)C1CCCN(C(=O)c2ccc(CS(=O)(=O)c3ccc(Br)cc3)o2)C1 (centres undefined),34.7% (inactive)
13,CCn1c(C)nc2cc(C(=O)NNS(=O)(=O)c3ccc(C)cc3C)ccc21,1.5% (inactive)
14,O=C1NC2(CCCCC2)N=C1c1ccccc1,25% (inactive)
15,CCOc1cc(S(=O)(=O)NC2CC(C)(C)NC(C)(C)C2)ccc1F,-5.3% (inactive)
16,Cc1cc(C)c(S(=O)(=O)N2C=CC(C(F)(F)F)=NCC2)c(C)c1,19% (inactive)
17,CN1CCCC(OC(=O)COc2ccc(Br)cc2)C1 (centres undefined),27% (inactive)
18,c1ccc(-c2cn3cccnc3n2)cc1,1.9% (inactive)
19,COC(=O)c1ccc(N(CC(=O)NC2CCCC2)C(=O)CNC(=O)c2ccco2)cc1,-6.6% (inactive)
20,C=CCOc1ccc(Cl)cc1CNCCCN1CCOCC1,5.8% (inactive)
21,O=C(c1cccc(C(=O)N2CCN(c3ccc(F)cc3)CC2)c1)N1CCN(c2ccc(F)cc2)CC1,81.8% (active)
22,Cc1cc(C(=O)OC(C)C(=O)Nc2cccc(S(=O)(=O)N3CCOCC3)c2)c(C)o1 (centres undefined),96.4% (active)
23,O=S(=O)(c1cccc(-c2nnc(SC(F)F)n2-c2ccccc2)c1)N1CCCCC1,41.6% (inactive)
24,Cc1[nH]n(-c2cccc(Cl)c2)c(=O)c1/C=N/n1c(C)nc2ccccc2c1=O,20.6% (inactive)
25,c1ccc(C2CCC(N3CCC(N4CCCCC4)CC3)CC2)cc1 (centres undefined),-4.1% (inactive)
26,O=C1c2ccccc2C(=O)c2c1cccc2N1CCN(CCO)CC1,1.4% (inactive)

row,SMILES,inhibition
1,CCCCOC(=O)Cn1c(=O)n(CC(=O)OCCCC)c2cc(C)ccc21,55.8% (active)
2,Cc1cccc(N(CC(O)CN(C)C)S(=O)(=O)c2ccccc2)c1 (centres undefined),-5.2% (inactive)
3,O=[N+]([O-])c1ccccc1NCc1ccc(Cl)cc1,21% (inactive)
4,Cn1c(=O)n(CCc2ccccc2)c(=O)c2c1nc1n2CCCN1c1ccccc1,14.9% (inactive)
5,CCNC(=O)CN(c1ccc(C)cc1)S(=O)(=O)c1ccc(SC)cc1,75.6% (active)
6,CN(Cc1ccccc1)C(=O)CCNC(=O)Cn1cnc2ccccc2c1=O,-11.7% (inactive)
7,CC(=O)C1=C(O)C(=O)N(c2ccc(S(N)(=O)=O)cc2)C1c1ccccc1F (centres undefined),-8% (inactive)
8,O=C(Nc1nc(-c2ccncc2)cs1)C1COc2ccccc2O1 (centres undefined),96.4% (active)
9,Cc1ccc(C(=O)N/N=C/c2sc(=O)n(Cc3cccc(C(=O)O)c3)c2Cl)cc1,22.8% (inactive)
10,COc1cccc(NC(=O)Cc2ccc(C)cc2)c1,57.1% (active)
11,Cc1cc(C(=O)COC(=O)c2cccs2)c(C)n1-c1c(C)n(C)n(-c2ccccc2)c1=O,-0.8% (inactive)
12,OCCN(Cc1ccccc1)Cc1ccc(Cl)cc1,100% (active)
13,NC(=O)c1nsc(C(=O)N(CC(=O)NCc2ccc(F)cc2)Cc2ccco2)c1N,21.3% (inactive)
14,Cc1nc([N+](=O)[O-])nn1C12CC3CC(CC(Br)(C3)C1)C2,15.2% (inactive)
15,CCCc1nc2oc3c(OCC)ncnc3c2c2c1COC(C)(C)C2,-9.9% (inactive)
16,COC(=O)c1nc(NC(=O)c2ccc(Cl)cc2)n[nH]1,-2.9% (inactive)
17,Cc1cc(C(=O)OCC(=O)NCc2ccco2)c(C)n1-c1ccccc1,71.8% (active)
18,O=C(NCc1cccs1)c1ccc2c(c1)ncn2C1CCCC1,5.6% (inactive)
19,CC(C)c1nc(-c2ccccn2)no1,-3.1% (inactive)
20,CCSC(C)CC1C/C(=N/O)c2c(C)noc2C1 (centres undefined),40.9% (inactive)
21,CCc1nnc(NC(=O)CSc2nnc(-c3ccncc3)n2Cc2ccccc2)s1,41.3% (inactive)
22,O=C(CN1CCN(c2ccccn2)CC1)NC1CCCCC1,6.6% (inactive)
23,O=C1c2oc3ccccc3c(=O)c2C(c2cccc(O)c2)N1c1ccccn1 (centres undefined),38.4% (inactive)
24,Cc1ccc2nc3n(c(=O)c2c1)CCC3,-4.2% (inactive)
25,O=C(CC1Nc2ccccc2NC1=O)Nc1ccccc1 (centres undefined),2.9% (inactive)
26,Cc1csc2ncc(C(=O)N(Cc3ccccc3)c3ccccn3)c(=O)n12,0.8% (inactive)
